From PubChem BioAssay (NCI) come the findings set out here.

About 83,000 compounds went through this panel and 20% of them were active in at least one assay; those are over-represented in the sample as a whole.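 Testing used 96-well plates and a 48-hour single-concentration exposure. Example: -40 means 40% of the starting cells died.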 A number with no mark means an inactive call. Calls of active or inactive are those of the source. Rule for the calls: active = growth percent below 10; inactive = the rest.

Test systems include HCT-15 colon; HT29 colon; SNB-75 CNS; SNB-19 CNS; PC-3 prostate; SK-MEL-5 melanoma; UACC-62 melanoma; LOX IMVI melanoma; SK-MEL-28 melanoma.
Common to all, as to experiment: NCI-60 one-dose screen, 48 h (100 = growth as untreated, 0 = no growth, -100 = all killed)
What all share (details): 10 µM unless noted

Regarding `Cc1ccc(C2CC3c4ccccc4C2C2CCCCN32)cc1` (configuration not stated), the growth is 99.8% in the assay with HCT-15 colon; 90.4% in the assay with HT29 colon; 69.9% in the assay on SNB-75 CNS; 87.4% in the assay with SNB-19 CNS; 80% in the assay on PC-3 prostate; 76.4% in the assay with SK-MEL-5 melanoma. The growth in the assay with UACC-62 melanoma is 99.3%; in the assay with LOX IMVI melanoma it was 84.4%; in the assay with SK-MEL-28 melanoma, 96.4%.
As for `O=[N+]([O-])c1cccc(C2CC(c3ccccc3)=Nc3ccccc3S2)c1` (configuration not stated), the growth with HCT-15 colon is 84.7%; with HT29 colon, 44.1%; in the assay with SNB-75 CNS, 68.2%; with SNB-19 CNS it was 87.2%; in the assay with PC-3 prostate it was 77.4%; with SK-MEL-5 melanoma, 94.8%. For the same molecule, the growth in the assay with UACC-62 melanoma was 88.4%; in the assay with LOX IMVI melanoma, 22.6%; with SK-MEL-28 melanoma, 96.4%.
On to `COc1ccc(-c2cc(NC(=O)Nc3ccc(O)cc3)no2)cc1`, for which the growth was 49.5% with HCT-15 colon; 98.8% in the assay on HT29 colon; 62.6% in the assay with SNB-75 CNS; 91.5% in the assay with SNB-19 CNS; 57.6% in the assay on PC-3 prostate; 82.3% in the assay with SK-MEL-5 melanoma. Besides, the growth in the assay on UACC-62 melanoma was 44.5%; in the assay on LOX IMVI melanoma, 7.79% (active); with SK-MEL-28 melanoma it was 101%.
Take `CCc1ccccc1NC(=O)c1sc2nc3c(cc2c1N)C(=O)CCC3`: the growth was 31.2% with HCT-15 colon; 8.59% (active) with HT29 colon; -15.4% (active) with SNB-75 CNS; 68.9% in the assay with SNB-19 CNS; 18% in the assay with PC-3 prostate; 30.7% with SK-MEL-5 melanoma. Also, the growth was 34.3% with UACC-62 melanoma, 42.6% in the assay with LOX IMVI melanoma and 43.7% with SK-MEL-28 melanoma.
For the molecule `COc1ccc(-c2cc(C(=O)N=Nc3c(O)[nH]c4ccccc34)no2)cc1`, the growth is 104% with HCT-15 colon; 99.5% in the assay on HT29 colon; 66.5% in the assay with SNB-75 CNS; 91.5% with SNB-19 CNS; 97.5% in the assay with PC-3 prostate; 98.9% in the assay with SK-MEL-5 melanoma. The results for the growth in the assay on UACC-62 melanoma, in the assay on LOX IMVI melanoma and in the assay with SK-MEL-28 melanoma were 100%, 99.7% and 109%, respectively.
In the case of `c1c2c(cc3c1OCO3)Cc1cc3c(cc1Cc1cc4c(cc1C2)OCO4)OCO3`, the growth in the assay with HCT-15 colon is 103%; in the assay with HT29 colon, 108%; with SNB-75 CNS it was 73%; in the assay on SNB-19 CNS, 106%; with PC-3 prostate, 99.8%; in the assay on SK-MEL-5 melanoma it was 108%. The growth with UACC-62 melanoma is 108%; in the assay with LOX IMVI melanoma, 95.8%; in the assay on SK-MEL-28 melanoma, 103%.
With `Cc1noc(C)c1-c1cc(O)cc(C(O)c2ccccc2)c1` (configuration not stated), the growth in the assay with HCT-15 colon was 36.7%; with HT29 colon, 34.6%; with SNB-75 CNS, -13.2% (active); in the assay on SNB-19 CNS it was 52.7%; in the assay on PC-3 prostate, 48.4%; in the assay on SK-MEL-5 melanoma, 54.2%. Moreover, the figures for the growth with UACC-62 melanoma, with LOX IMVI melanoma and in the assay with SK-MEL-28 melanoma were 31.6%, 27.3% and 61.2%, respectively.
For `Oc1cccc(Nc2nccc(-c3ccc4ccccc4c3)n2)c1`, the growth in the assay with HCT-15 colon was 22.2%; in the assay on HT29 colon, 56.8%; with SNB-75 CNS, 23.3%; with SNB-19 CNS, 28.7%; with PC-3 prostate, 28.1%; with SK-MEL-5 melanoma, 32.5%. In addition, the growth in the assay with UACC-62 melanoma was 32.9%; in the assay with LOX IMVI melanoma, 32.5%; in the assay with SK-MEL-28 melanoma it was 49.5%.
`O=C(Cn1cc(CN2C(=O)c3ccccc3S2(=O)=O)nn1)Nc1ccc([N+](=O)[O-])cc1Cl`: the growth is 102% in the assay on HCT-15 colon; 108% in the assay with HT29 colon; 97.4% in the assay with SNB-75 CNS; 98.2% in the assay on SNB-19 CNS; 95.4% with PC-3 prostate; 99.7% in the assay on SK-MEL-5 melanoma. In addition, the growth with UACC-62 melanoma is 81.8%; in the assay on LOX IMVI melanoma, 92.1%; with SK-MEL-28 melanoma it was 97%.
For the molecule `CN1CCCCC1CCN1c2ccccc2Sc2ccc(Cl)cc21` (configuration not stated), the growth with HCT-15 colon was 49.3%; in the assay with HT29 colon it was 31.4%; with SNB-75 CNS, 7.16% (active); in the assay on SNB-19 CNS it was 97%; with PC-3 prostate, 59.5%; with SK-MEL-5 melanoma, 55.7%. In addition, the results for the growth with UACC-62 melanoma, in the assay on LOX IMVI melanoma and in the assay on SK-MEL-28 melanoma were 77.9%, 68.1% and 75%, respectively.
Turning to `Cc1ccc(S(=O)(=O)N(CCc2ccc(Cl)cc2)S(=O)(=O)c2ccc(C)cc2)cc1`, the growth in the assay on HCT-15 colon was 94.5%; in the assay on HT29 colon, 86%; in the assay on SNB-75 CNS, 67.7%; in the assay with SNB-19 CNS it was 94.6%; with PC-3 prostate, 85.9%; in the assay with SK-MEL-5 melanoma it was 87.6%. Further, the values for the growth with UACC-62 melanoma, with LOX IMVI melanoma and in the assay on SK-MEL-28 melanoma were 78.1%, 92.4% and 93.9%, respectively.
In the case of `O=S(=O)(Nc1ccc(F)c(Cl)c1)c1ccc(-c2cnc(C3CC3)o2)cc1`, the growth in the assay on HCT-15 colon was 22.3%; in the assay with HT29 colon, -3.16% (active); in the assay on SNB-75 CNS it was -14.4% (active); in the assay on SNB-19 CNS, 49.3%; in the assay with PC-3 prostate, 24.9%; with SK-MEL-5 melanoma, 6.59% (active). The growth in the assay with UACC-62 melanoma is 28.3%; in the assay with LOX IMVI melanoma, 42.8%; in the assay on SK-MEL-28 melanoma, 62.5%.
For the molecule `CCCCCN(CCCCC)CCC[C@@H](C)[C@H]1CC[C@H]2[C@@H]3[C@H](OCCCN)C[C@@H]4C[C@H](OCCCN)CC[C@]4(C)[C@H]3C[C@H](OCCCN)[C@]12C`, the growth is 72.3% in the assay with HCT-15 colon; 24.5% in the assay with HT29 colon; 70.6% in the assay on SNB-75 CNS; 61% in the assay with SNB-19 CNS; 80.5% in the assay on PC-3 prostate; 25.1% in the assay on SK-MEL-5 melanoma. The growth was 13.6% in the assay on UACC-62 melanoma, 3% (active) with LOX IMVI melanoma and 27.9% in the assay on SK-MEL-28 melanoma.
On to `CC1(C)OCC2OC3(C(=O)O)OC(C)(C)OC3C2O1` (configuration not stated), for which the growth was 99.6% with HCT-15 colon; 108% in the assay with HT29 colon; 89.2% in the assay on SNB-75 CNS; 100% with SNB-19 CNS; 106% in the assay on PC-3 prostate; 105% with SK-MEL-5 melanoma. Further, the growth with UACC-62 melanoma was 111%; in the assay on LOX IMVI melanoma, 84.5%; in the assay with SK-MEL-28 melanoma, 124%.
Consider `CC(C)CC(CC1=CCC2CC1C2(C)C)C1=C(O)C(C)(C)C(=O)C(C)(C)C1=O` (configuration not stated), for which the growth in the assay with HCT-15 colon is 13.5%; in the assay on HT29 colon, 1.62% (active); with SNB-75 CNS it was 19.7%; with SNB-19 CNS it was 16%; in the assay on PC-3 prostate it was 5.09% (active); in the assay on SK-MEL-5 melanoma it was -31.2% (active). Moreover, the growth in the assay with UACC-62 melanoma is 9.64% (active); in the assay with LOX IMVI melanoma, 6% (active); in the assay on SK-MEL-28 melanoma, 28.8%.
Turning to `COc1cc2cc(COc3nccc(-c4ccc(Cl)cc4)n3)c(=O)[nH]c2cc1OC`, the growth is 63.6% in the assay on HCT-15 colon; -7.34% (active) with HT29 colon; 91.6% in the assay on SNB-75 CNS; 77.1% with SNB-19 CNS; 71.4% in the assay with PC-3 prostate; 77.2% in the assay with SK-MEL-5 melanoma. Further, the growth was 92.3% in the assay with UACC-62 melanoma, 54.7% with LOX IMVI melanoma and 40.3% in the assay with SK-MEL-28 melanoma.
On to `CC(C)c1c(C(=O)Nc2ccccc2)c(-c2ccccc2)c(-c2ccc(F)cc2)n1CC[C@@H]1CC=CC(=O)O1`, for which the growth in the assay with HCT-15 colon was -42.7% (active); in the assay with HT29 colon it was -35.6% (active); in the assay on SNB-75 CNS, -25% (active); in the assay on SNB-19 CNS, 14.2%; in the assay on PC-3 prostate, -39.2% (active); in the assay on SK-MEL-5 melanoma, 21.7%. Besides, the growth was 18.9% with UACC-62 melanoma, -75.4% (active) with LOX IMVI melanoma and -57.1% (active) in the assay on SK-MEL-28 melanoma.
As to `C[C@@H]1CC[C@@H]2[C@@H]1[C@H](OC(=O)/C=C/c1ccccc1)[C@]1(C3CCCCC3)C[C@@H](OC(=O)CO)[C@@]2(C)O1`, the growth was 66.2% with HCT-15 colon; 38.4% in the assay on HT29 colon; 88.4% in the assay with SNB-75 CNS; 88.2% in the assay on SNB-19 CNS; 22.8% with PC-3 prostate; 85.9% with SK-MEL-5 melanoma. Besides, the growth with UACC-62 melanoma is 73.3%; in the assay with LOX IMVI melanoma, 76%; in the assay with SK-MEL-28 melanoma, 83.8%.
